# Source: PubChem BioAssay (National Center for Advancing Translational Sciences (NCATS))
# Hits are enriched below; roughly 5.7% of the tested compounds scored in any of these assays.
# L3MBTL1 inh: blocks human L3MBTL1; Q9Y468; AlphaScreen L3MBTL1–H3K9me1 peptide binding; Potency, µM (doses to about 57.1 µM), for the others: top-dose activity, negative = inhibition, hits mostly inhibitors; actives 0.66% (n = 230,000); further: potency means the concentration at half of the fitted maximal effect; on the % scale 0 is the no-effect control and ±100 the full control effect; nearly all actives have a fitted effect of over 60% in size
#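 L3MBTL1 50 nM + b-AHA-H3(1-15)K9me1 75 nM, 30 min RT; compound added, 30 min RT; streptavidin donor/Ni-chelate acceptor beads 10 ug/mL each final, 30 min RT dark; AlphaScreen read.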
# BAZ2B block: inhibitors of human BAZ2B bromodomain | Q9UIF8 | AlphaScreen BAZ2B-H3K14Ac peptide displacement | Potency, µM (highest dose often 114 µM), without a hit: at the highest dose activity change, negative = inhibition, usual class: inhibitors | actives 4.4% (n = 360,000) | AID 504333; further: potency means the concentration at half of the fitted maximal effect; on the % scale 0 is the no-effect control and ±100 the full control effect; nearly all actives have a fitted effect of over 60% in size
#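 AlphaScreen displacement: compounds (up to 110uM) incubated 30 min at room temperature with a preformed 50 nM BAZ2B/50 nM biotinylated H3K14Ac peptide complex in PBS pH 7.4 with Tween-20. Donor and acceptor beads at 10 ug/mL final added, 20 min light-protected before reading.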
# PI5P4K alpha inh: inhibitors of human PI5P4K alpha; P48426; PI5P4Kalpha enzyme, ADP-Glo luminescence, 60 min; stronger effect = lower value; max response, %; actives 1.2% (n = 330,000); active means max response of -50% or lower; inconclusive means between -30% and -50%; inactive means -30% or higher; further: value at the top dose of about 77 µM; on the % scale 0 is the no-effect control and ±100 the full control effect
# Target sequence (P48426 whole entry, looked up): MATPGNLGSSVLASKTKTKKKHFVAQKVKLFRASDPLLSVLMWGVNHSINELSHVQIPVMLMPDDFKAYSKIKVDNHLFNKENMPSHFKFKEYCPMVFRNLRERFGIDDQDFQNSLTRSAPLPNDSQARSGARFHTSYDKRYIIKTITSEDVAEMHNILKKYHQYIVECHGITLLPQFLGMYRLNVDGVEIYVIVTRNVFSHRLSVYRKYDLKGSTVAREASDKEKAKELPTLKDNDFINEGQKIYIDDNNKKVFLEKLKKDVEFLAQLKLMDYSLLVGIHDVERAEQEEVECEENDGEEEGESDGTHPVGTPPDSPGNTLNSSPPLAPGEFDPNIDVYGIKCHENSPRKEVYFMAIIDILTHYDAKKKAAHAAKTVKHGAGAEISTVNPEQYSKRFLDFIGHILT
#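 Compounds were pin-transferred onto PI5P4Kalpha and substrate in HEPES pH 7.4 buffer with EGTA, CHAPS and 5% DMSO. ATP (5 microM final) started the reaction, which ran 60 minutes at room temperature before ADP-Glo detection.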
# JMJD2E inh: blocks human JMJD2E demethylase activity. B2RXH2. JMJD2E catalytic domain, FDH-coupled NADH fluorescence (FDH is formaldehyde dehydrogenase). Potency, µM (doses to about 57.1 µM), for the others: top-dose activity change, negative = inhibition, usual class: inhibitors. actives 1.6% (n = 230,000); active means well fitted inhibition curve with a large enough effect, not every such curve was filed as active; inconclusive means small, poorly fitted or top-dose-only effect, or another doubt; inactive means no such curve, though single readings can be large or run the other way;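 further: potency means the concentration at half of the fitted maximal effect; 0% = wells with enzyme and -100% = buffer wells without enzyme; nearly all actives have a fitted effect of over 50% in size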
# HP1b chromo inh: HP1-beta chromodomain-methylated histone interaction inhibition; P83916; AlphaScreen HP1-beta / biotin-H3K9me3 peptide binding; Potency, µM (doses to about 114 µM), for inactives: at the highest dose activity change, negative = inhibition, hits mostly inhibitors; actives 0.56% (n = 390,000); further: potency means the concentration at half of the fitted maximal effect; nearly all actives have a fitted effect of over 70% in size
# Target sequence (P83916 whole entry, looked up): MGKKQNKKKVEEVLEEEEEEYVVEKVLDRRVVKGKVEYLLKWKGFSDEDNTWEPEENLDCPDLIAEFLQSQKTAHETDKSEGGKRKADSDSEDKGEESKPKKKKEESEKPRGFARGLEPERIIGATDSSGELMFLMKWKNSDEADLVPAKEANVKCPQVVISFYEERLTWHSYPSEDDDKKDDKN
#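 AlphaScreen: HP1-beta (50 nM) preformed 30 min with biotin-H3(1-18)K9me3 peptide (50 nM) in PBS pH 7.4, 0.01% Tween-20. Compound added for 30 min at RT, then streptavidin donor/nickel chelate acceptor beads (10 ug/mL) for 30 min.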
# JMJD2A Tudor: blocks the human JMJD2A Tudor domain; Potency, µM (highest dose often 114 µM), inactives show at the highest dose activity change, negative = inhibition, most hits filed as inhibitors; AlphaScreen JMJD2A-Tudor / H3K4me3 peptide binding; actives 4.4% (n = 390,000); further: potency means the concentration at half of the fitted maximal effect; on the % scale 0 is the no-effect control and ±100 the full control effect; nearly all actives have a fitted effect of over 50% in size
# * = called active by the depositor; ? = inconclusive; · = no result given; [ ] = dose if it differs, or a comment. Unless noted, the call rests on the fitted dose curve; in most records, active means well fitted inhibition curve with a large enough effect; inconclusive means small, poorly fitted or top-dose-only effect; inactive means no such curve, though single readings can be large or run the other way.
SMILES,L3MBTL1 inh,BAZ2B block,PI5P4K alpha inh,JMJD2E inh,HP1b chromo inh,JMJD2A Tudor
COc1ccccc1NS(=O)(=O)c1ccc(N/N=C/C=C/c2ccccc2[N+](=O)[O-])c([N+](=O)[O-])c1,-6.7%,?,1.1,-5.7%,-14.8%,?
O=C(CSc1nnc(SCc2ccccc2)s1)N/N=C/C=C/c1ccco1,28.2µM*,25.1µM*,-96.1*,?,25.1µM*,39.8µM*
Cc1ccc(N(C(=O)CNC(=O)c2ccco2)C(C(=O)NC2CCCC2)c2ccncc2)cc1F (stereo unspecified),·,2.9%,-11.7,·,32.6%,-15.1%
O=C(Nc1cccc2cccnc12)c1cccc2ccccc12,·,-2.6%,·,346.1%,45.2%,-3.4%
COc1cc(C2c3c([nH]c(=O)[nH]c3=O)Nc3ccc4ccccc4c32)cc(OC)c1OC (stereo unspecified),·,56.2µM*,-20.6,?,70.8µM*,?
O=C(/C=C/c1ccco1)NC(=S)Nc1ccccn1,·,56.2µM*,-9.6,?,-25.3%,79.4µM*
N#Cc1ccccc1N1CCN(C(=O)c2ccc(NC(=O)c3ccc(Br)o3)cc2)CC1,?,50.1µM*,?,·,-27.0%,56.2µM*
COc1ccc2nc3cc(Cl)ccc3c(Nc3ccc(O)c(CN4CCN(C)CC4)c3)c2c1,·,·,?,·,15.8µM*,31.6µM*
CN(C(=O)c1oc(=O)c2ccccc2c1-c1ccccc1)c1cccc(Cl)c1,·,?,·,·,13.3%,-26.6%
COc1cccc2c1C(=O)c1c(O)c3c(c(O)c1C2=O)C[C@@](O)(C(=O)CO)C[C@@H]3O[C@@H]1C[C@H](N)[C@H](O)[C@H](C)O1,·,·,·,22.4µM*,·,·
COc1ccc(N2CC(O)=C(c3nc(-c4ccc(Br)cc4)cs3)C2=N)cc1,-6.6%,-13.9%,2.4,7.9%,28.6%,-9.5%
Cc1cccc(NC(=O)c2ccc(N(Cc3ccccc3)S(C)(=O)=O)cc2)c1,·,-2.5%,·,·,6.4%,-18.6%
C[N+](C)(C)CC(=O)N/N=C/c1c2ccccc2cc2ccccc12,·,56.2µM*,1.5,·,42.1%,?
Cc1ccc(C)c(N=Cc2ccc(-c3ccc([N+](=O)[O-])cc3)o2)c1,-5.3%,?,-6.9,16.0%,?,56.2µM*
Cc1ccc(NC(=O)Cc2c(C(=O)O)n(C)c3ccccc23)cc1F,·,-2.1%,-14.4,-4.4%,-20.5%,44.7µM*
COC(=O)c1cccc(NC(=S)NC(C)C)c1,·,14.5%,-6.5,-14.2%,28.6%,-14.4%
CCCCn1c(O)c(/C=C/C=C/C=Nc2ccccc2)sc1=S,-16.5%,6.31µM*,?,-10.4%,3.16µM*,?
CCN1C(=O)[C@H]2[C@H]3CN=C(SCc4ccccc4)N3[C@@](Cc3ccccc3)(C(=O)OC)[C@H]2C1=O,-7.9%,·,-0.2,·,21.0%,89.1µM*
CNCCCOc1ccc(C)cc1Br,·,56.2µM*,1.9,-26.9%,?,3.16µM*
Cc1noc(C)c1-c1cccc(-c2nn3c(=O)cc(N4CCNCC4)nc3s2)c1,·,·,·,·,·,-25.9%
CCOc1ccc(-n2c(SCc3ccccc3)nc3c([nH]c4ccccc43)c2=O)cc1,·,-0.7%,·,·,19.1%[57 µM],?
CC(C)Cn1cc(NC(=O)N2CCN(c3ccccc3F)CC2)c2ccccc2c1=O,·,3.8%[57.1 µM],·,·,14.6%,-8.1%
Cc1c(N=C2C=CC(=O)c3ccccc32)c(=O)n(-c2ccccc2)n1C,·,28.2µM*,-61.6*,?,10µM*,44.7µM*
CCOC(=O)c1c(NC(=O)CSc2ncnc3ccccc23)sc(C)c1C,-0.8%,8.3%,1.4,6.8%,4.4%,-11.2%
Nc1c(N2CCOCC2)cc(Cl)c2nonc12,-1.9%,-8.3%,·,?,3.9%,-30.4%
SMILES,L3MBTL1 inh,BAZ2B block,PI5P4K alpha inh,JMJD2E inh,HP1b chromo inh,JMJD2A Tudor
CCOC(=O)c1c(NC(=O)CSc2ncccn2)sc2c1CCN(Cc1ccccc1)C2,-6.0%,?,-10.2,-1.1%,-13.9%,22.4µM*
COc1ccc(CNC(=O)c2cc3c(=O)[nH]c4ccccc4c3n2C)c(OC)c1,·,·,·,·,-12.8%,-31.3%
C=CCNC(=O)c1c(Cl)cnn1-c1ccc(C)cc1,11.8%,7.7%,-3.6,-2.8%,68.4%,0.7%
CC(=O)c1ccc(S(=O)(=O)NCCC(=O)NC2CCN(Cc3ccccc3)CC2)cc1,0.5%,·,-2.4,·,14.1µM*,4.47µM*
COC(=O)C1CCN(C(c2ccccc2)c2sc3nc(-c4ccco4)nn3c2O)CC1 (stereo unspecified),·,-15.5%,·,·,-2.0%,-16.6%
COc1ccc(C2=C(C)C(N3CCC(C(=O)Nc4ccc(F)cc4C)CC3)=NS2(=O)=O)cc1,·,-1.0%,·,·,22.9%,7.7%
CCCCCCCc1nc2nc(C)c(Br)c(=O)n2[nH]1,-3.0%,-24.5%,-7.6,-17.8%,0.9%,28.2µM*
CCn1c(C)nc2cc(C(=O)NNS(=O)(=O)c3ccc(C)c(C)c3)ccc21,·,-7.3%,4.9,2.7%,13.1%,-24.0%
COc1cc(Cl)c(C)cc1NC(=O)CN1C(=O)C2CC=CCC2C1=O (stereo unspecified),-4.0%,·,-1.4,·,24.7%,-3.0%
Cc1ccccc1-n1c(-c2csc(C)c2C)n[nH]c1=S,-6.9%,-8.7%,0.9,-19.5%,22.3%,50.1µM*
COc1cccc(N2CCN(C(=O)Cn3ncc4c3-c3ccccc3OC4)CC2)c1,·,-22.4%,·,·,11.2%,-16.7%
C/C(=N\N(c1ccccc1)c1ccccc1)c1ccc(O)cc1,·,50.1µM*,27.0,·,?,39.8µM*
CCOC(=O)C1=NS(=O)(=O)NC(C)=C1,5.1%,·,-5.8,·,13.3%,56.2µM*
CCC1CCc2nc3sc(C(=O)Nc4cccc(F)c4)c(N)c3cc2C1 (stereo unspecified),·,3.1%,·,·,38.8%,-9.7%
Cc1ccc(C)c(NC(=O)CSc2nc(-c3ccccc3)c(C#N)c(=O)[nH]2)c1,·,7.2%,·,·,28.5%,-4.3%
CCn1c(N)c(C(=O)NCCCOC)sc1=S,-3.4%,?,-6.7,?,50.1µM*,-23.8%
O=c1c2cnn(-c3ccc(F)cc3)c2ncn1Cc1ccccc1Cl,·,-1.3%,·,·,33.1%,9.7%
O=C(C1CCN(Cc2ccc(F)cc2)CC1)N(CCO)Cc1ccccc1,1.0%,-16.1%,-0.3,-5.8%,-22.8%,3.55µM*
Cn1c(CSCc2ccccc2)nnc1SCC(=O)Nc1ccc(C(=O)O)cc1,14.5%,0.1%,-73.0*,1.8%,28.8%,-15.2%
COCCNC(=O)Cn1c(=O)n(CCCCCC(=O)NCc2ccccc2Cl)c(=O)c2sccc21,·,0.0%,·,·,36.0%,-5.8%
Cc1ccc(CN(C(=O)COc2ccc(Br)cc2)C2CCS(=O)(=O)C2)o1 (stereo unspecified),·,?,-15.7,·,-7.6%,25.1µM*
O=C(O)CC(NCc1ccco1)C(=O)OCCCl (stereo unspecified),12.1%,?,0.2,-12.9%,-3.3%,28.2µM*
Cc1c(C(=O)O)[nH]c2ccc([N+](=O)[O-])cc12,-6.3%,79.4µM*,-26.3,-7.3%,?,79.4µM*
